Reference: PubChem BioAssay (NCI)
The panel holds about 83,000 compounds, 20% with a hit somewhere; the sample as a whole holds those more often.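 For each line, cells grew in 96-well plates with the test compound present at a single concentration for 48 hours.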 Values without a mark were called inactive. The source made the active and inactive calls. Rule for the calls: active = growth percent below 10; inactive = the rest.

What was measured:
Test in all cases: NCI-60 one-dose screen, 48 h (100 = growth as untreated, 0 = no growth, -100 = all killed)
Conditions in all cases: 10 µM unless noted
NCI-H23 lung = test system: NCI-H23 lung
NCI-H226 lung = test system: NCI-H226 lung
NCI-H322M lung = test system: NCI-H322M lung
HOP-62 NSCLC = test system: HOP-62 NSCLC
NCI-H460 lung = test system: NCI-H460 lung
HOP-92 NSCLC = test system: HOP-92 NSCLC
NCI-H522 lung = test system: NCI-H522 lung
A549/ATCC NSCLC = test system: A549/ATCC NSCLC
786-0 renal = test system: 786-0 renal
DU-145 prostate = test system: DU-145 prostate
K-562 leukemia = test system: K-562 leukemia
MALME-3M melanoma = test system: MALME-3M melanoma
MDA-MB-231 breast = test system: MDA-MB-231 breast
RXF 393 renal = test system: RXF 393 renal
SF-268 CNS = test system: SF-268 CNS
SF-295 CNS = test system: SF-295 CNS
SF-539 CNS = test system: SF-539 CNS
UACC-257 melanoma = test system: UACC-257 melanoma
M14 melanoma = test system: M14 melanoma
COLO 205 colon = test system: COLO 205 colon

Structure (SMILES)	growth (NCI-H23 lung) [%]	growth (NCI-H226 lung) [%]	growth (NCI-H322M lung) [%]	growth (HOP-62 NSCLC)	growth (NCI-H460 lung)	growth (HOP-92 NSCLC) [%]	growth (NCI-H522 lung)	growth (A549/ATCC NSCLC)	growth (786-0 renal)	growth (DU-145 prostate)	growth (K-562 leukemia)	growth (MALME-3M melanoma)	growth (MDA-MB-231 breast)	growth (RXF 393 renal)	growth (SF-268 CNS) [%]	growth (SF-295 CNS)	growth (SF-539 CNS)	growth (UACC-257 melanoma) [%]	growth (M14 melanoma)	growth (COLO 205 colon)
CC1(C)NCCC[C@]2(C)[C@H]3CC=C4[C@@H]5C[C@@](C)(CO)CC[C@]5(C)CC[C@@]4(C)[C@]3(C)CC[C@@H]12	81.3	83.9	81.7	88.8%	4.29% (active)	38.3	73.8%	51%	55.5%	75.6%	9.28% (active)	57%	58%	57.8%	67.1	64.1%	64.6%	55.1	33.6%	
CCN1C(=O)/C(=c2\sc3n(c2=O)NC2C(N=3)N(CC)C(=O)N2CC)c2ccccc21 (stereo unspecified)	38.5	102	47	43.1%	18%	21.6	15%	38.9%	38.2%	17.8%	10.2%	36.7%	19.9%		63.9	16.4%	-18.6% (active)	82.5	38%	
CCOC(=O)c1c(C)nc2c(c1N)C(=O)C(=O)N2Cc1ccc(C(F)(F)F)cc1	69.8	73.2	97.3	60.5%	93.7%	50.3	31%	84.3%	33.9%	84.5%	36.2%	59.3%	75.6%	58.7%	59.7	81%	52.6%	74.2	53%	
c1cnc2nc3c(cc2c1)oc1ccccc13	95.9	93.2	99.9	108%	95.2%	90.3		87.3%	89.4%	103%	92.4%	109%	86.3%		97.1	96.7%	93.2%	116	105%	109%
COc1c(Cl)cc(Cl)c2ccc(C=C3C(=O)N(C)C(=O)N(C)C3=O)nc12	104	100	106	37.3%	96.8%	119		111%	53.7%	108%	100%	107%	107%		97.3	80.3%	98.6%	106	-15.7% (active)	110%
C1=C2CNCC3=Cc4ccc5ccccc5c4OC23Oc2c1ccc1ccccc21	52.8	67.7	98	43.6%	33.5%	37.2	0.285% (active)	50.6%		65.3%	18.8%	60.6%	51.3%	-3.36% (active)	42.7	11.6%	50.5%	60.9	2.63% (active)	50.8%
O=C1NC(=S)NC(=O)C1=Cc1cn(Cc2ccccn2)c2ccccc12	77.9	86.7	95.5	53.6%	10.7%	66.9		66.2%	43.9%	76.8%	26.4%	85.1%	53.3%		59.6	73.6%	60.7%	87.8	-61.2% (active)	58.4%
O=C(Nc1cccc(Cl)c1)Oc1c(Br)c(Br)c(Br)c(Br)c1Br	91	81.3	107	56.1%	99.7%	66.5		73.7%	93.8%	105%	78.5%	90.7%	103%		91.4	79.2%	98.1%	69.4	90.9%	100%
Cc1cc(C)n(Nc2nc3ccccc3[nH]c2=O)c(=O)c1C#N	89.8	89	100	93%	100%	76.2		96.9%	96.5%	101%	94.3%	91.7%	80.6%	97.9%	92.9	95.6%	87.2%	97.6	98.8%	113%
ClCC1(Cn2cnc3c(Cl)nc(Cl)nc32)COC1	69.1	87.7	100	103%	86.5%	73.1		57.5%	88.4%	67.8%	64.7%	102%	80.4%		78	88.8%	103%	75.8	62.6%	80.2%
O=C(/C=C/c1ccc[nH]1)c1ccc(-n2ccc(C(F)(F)F)n2)cc1	90.1	91.5	72.4	104%	99.1%		-6.16% (active)	50.6%	45.4%	96.4%	68.1%	86%	22.7%	50%	34.2	70.2%	14.3%	96.7	94.5%	122%
CC1=CC[C@@H]2CC[C@]3(C)[C@H](CC[C@@H]4[C@@]5(C)CCCNC(C)(C)[C@@H]5CC[C@]43C)[C@H]2[C@@H]1C	63.1	107	20.7	105%	-70.4% (active)	23.8		-14% (active)	-72.5% (active)	-7.26% (active)		3.21% (active)	-7.94% (active)		40.2	-35.2% (active)	77.5%	76.7	15.5%	-93.5% (active)
CCC1(CC)NC(=O)c2c(c3ccc(Cl)c(Cl)c3n2C)C1C#N (stereo unspecified)	93	95.6	103	81.2%	98.7%	62.1		88.6%	94.3%	123%	91.4%	109%	71.2%		90.3	102%	95.4%	100	105%	
Clc1ccc(C2CC(c3cccc(Nc4ccncc4)c3)=NN2c2ccc(Cl)cc2)cc1 (stereo unspecified)	47.7	91.9	54.9	-44.4% (active)	-81% (active)	46.3		9.48% (active)	-71.7% (active)	17.6%	-1.93% (active)	-64.4% (active)	19%		60.2	-79.2% (active)	71.2%	64.7	-80.1% (active)	-61.5% (active)
NNC(=O)/C(=C\c1ccc([N+](=O)[O-])cc1)CC(=O)c1ccc(Cl)c(Cl)c1	91.6	69.2	84.3	83.3%	90.5%	103		78.9%	92.9%	88.7%	88.8%	94.3%	89%	97.8%	65.1	93.6%	98.1%	91.1	85.6%	100%
COc1nccnn1	107	96.2	91	114%	122%	69.5		102%	104%	96.2%	80.7%	120%	110%		114	136%	104%	109	108%	112%
C=C(C)[C@@H]1CC[C@]2(C=O)CC[C@]3(C)[C@H](CC[C@@H]4[C@@]5(C)CCCNC(C)(C)[C@@H]5CC[C@]43C)[C@@H]12	78.7	91.7	91.5	94.5%	16.7%	54.5		62.2%	80.9%	77.6%	0.984% (active)	77.7%	91.2%	85.9%	90.8	105%	90.1%	86.6	81%	-78.8% (active)
